Assay [1] relates to Plasmodium falciparum Sir2 (PF13_0152, Sir2A). Briefly: Plasmodium falciparum Sir2A binding compounds – biochemical, small-molecule microarray, 635 nm fluorescence, primary screen (AID 1098).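 Further: score merges spot fluorescence intensity with its signal-to-noise ratio.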 As to conditions: fluorescence 635 nm, higher = more signal.
A short description of assay [2]: probe aDKK1 binding to arrayed compounds – biochemical, biotinylated probe, 635/667 nm fluorescence, primary screen (AID 1099).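 Further: score merges 667nm spot fluorescence with signal to noise across triplicate slides.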 As to conditions: small-molecule microarray, higher = more signal.
A short description of assay [3]: probe aCHRDL2 binding to arrayed compounds – biochemical, biotinylated probe, 635/667 nm fluorescence, primary screen (AID 1100). As to conditions: small-molecule microarray, higher = more signal.
Assay [4] in a line: change in splice reporter luminescence, either direction, cell-based, HEK293, spliceosome inhibition project, primary screen (AID 1101).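 Further: HEK293 cells carrying a splicing-competent luciferase reporter gene; test concentration not given here.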 As to conditions: HEK293 splicing luciferase reporter, 24 h, higher = more signal, called active from +8 up or from −8 down. (In a reporter assay the amount or activity of a reporter protein is the signal.)
The target in assay [5] is Fibroblast growth factor 10 (Homo sapiens) (UniProt O15520). Briefly: compounds binding fibroblast growth factor 10 – biochemical, small-molecule microarray, 635 nm fluorescence, primary screen (AID 1102). The conditions noted are these: FGF10 binding, fluorescence 635 nm, higher = more signal.
Sequence of Fibroblast growth factor 10 (Homo sapiens) (O15520 whole entry, looked up): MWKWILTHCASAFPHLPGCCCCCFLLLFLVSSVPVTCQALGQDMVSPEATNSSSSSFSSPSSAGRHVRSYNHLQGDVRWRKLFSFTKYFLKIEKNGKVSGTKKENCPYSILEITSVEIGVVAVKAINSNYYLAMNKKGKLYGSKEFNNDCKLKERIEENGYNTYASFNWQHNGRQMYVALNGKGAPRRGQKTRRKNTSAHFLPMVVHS
Assay [6] deals with glycogen synthase kinase-3 (GSK3A per assay name; protocol says GSK3B). Kind of assay: compounds binding glycogen synthase kinase-3 – biochemical, small-molecule microarray, 635 nm fluorescence, GSK3A, primary screen (AID 1103). Further: the record names both GSK3A and GSK3B. As to conditions: fluorescence 635 nm, higher = more signal.
In assay [7] the target is Epidermal growth factor receptor (Homo sapiens) (UniProt P00533). Briefly: compounds binding epidermal growth factor receptor – biochemical, small-molecule microarray, 635 nm fluorescence, primary screen (AID 1104).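 Further: score merges 667 nm emission intensity with spot signal to noise over triplicate slides.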 As to conditions: EGFR binding, higher = more signal.
Sequence of Epidermal growth factor receptor (Homo sapiens) (P00533 whole entry, looked up): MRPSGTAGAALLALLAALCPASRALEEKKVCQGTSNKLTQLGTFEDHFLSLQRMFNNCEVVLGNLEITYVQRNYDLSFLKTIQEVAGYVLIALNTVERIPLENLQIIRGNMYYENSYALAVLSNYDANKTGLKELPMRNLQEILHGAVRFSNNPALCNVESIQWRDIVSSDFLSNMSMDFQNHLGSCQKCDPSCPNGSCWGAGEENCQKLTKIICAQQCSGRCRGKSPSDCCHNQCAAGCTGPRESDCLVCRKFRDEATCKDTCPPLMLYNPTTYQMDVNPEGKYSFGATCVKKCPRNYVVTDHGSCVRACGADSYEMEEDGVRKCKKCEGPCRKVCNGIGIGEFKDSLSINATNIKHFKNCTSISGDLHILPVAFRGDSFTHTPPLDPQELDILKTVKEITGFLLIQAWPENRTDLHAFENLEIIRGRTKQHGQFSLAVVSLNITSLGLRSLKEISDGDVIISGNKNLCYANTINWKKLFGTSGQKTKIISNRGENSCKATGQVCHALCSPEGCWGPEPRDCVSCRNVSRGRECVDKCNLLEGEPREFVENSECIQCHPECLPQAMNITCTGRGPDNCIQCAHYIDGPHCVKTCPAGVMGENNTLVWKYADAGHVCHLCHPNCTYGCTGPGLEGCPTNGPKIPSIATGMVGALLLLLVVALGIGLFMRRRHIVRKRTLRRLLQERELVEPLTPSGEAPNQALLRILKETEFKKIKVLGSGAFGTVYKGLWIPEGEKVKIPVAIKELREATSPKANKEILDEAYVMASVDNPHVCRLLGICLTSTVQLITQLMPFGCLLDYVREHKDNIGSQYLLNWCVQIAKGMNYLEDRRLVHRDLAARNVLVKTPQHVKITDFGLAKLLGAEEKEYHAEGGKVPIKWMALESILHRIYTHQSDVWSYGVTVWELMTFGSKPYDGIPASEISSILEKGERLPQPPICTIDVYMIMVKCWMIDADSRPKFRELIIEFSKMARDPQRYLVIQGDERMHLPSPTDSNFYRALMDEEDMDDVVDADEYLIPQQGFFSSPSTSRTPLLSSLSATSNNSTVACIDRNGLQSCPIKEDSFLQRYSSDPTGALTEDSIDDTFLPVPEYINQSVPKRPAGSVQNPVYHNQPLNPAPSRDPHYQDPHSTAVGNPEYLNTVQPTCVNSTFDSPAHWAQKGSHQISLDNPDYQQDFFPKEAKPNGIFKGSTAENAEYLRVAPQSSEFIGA
Assay [8] concerns the target Follistatin-related protein 3 (Homo sapiens) (UniProt O95633). Kind of assay: compounds binding follistatin-related protein 3 – biochemical, small-molecule microarray, 635 nm fluorescence, primary screen (AID 1105).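 Further: score merges emission near 667 nm and signal to noise per printed spot across three slides.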 The conditions noted are these: FSTL3 binding, higher = more signal.
Assay [9] addresses Dickkopf-related protein 1 (Homo sapiens) (UniProt O94907). Briefly: small molecules binding DKK1 protein – biochemical, small-molecule microarray, 635 nm fluorescence scan, primary screen (AID 1106).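 Further: score merges emission near 667 nm with signal to noise over three replicate slides.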 The conditions noted are these: higher = more signal.
Assay [10] relates to Inhibin beta A chain (activin A). Briefly: small molecules binding activin A – biochemical, small-molecule microarray, 635 nm fluorescence scan, primary screen (AID 1107).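 Further: mouse activin A protein probed at 4.33 µg/mL on printed slides; score merges bound-protein fluorescence near 667 nm with spot signal-to-noise.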 As to conditions: INHBA, higher = more signal.
Assay [11] has as its system Human papillomavirus type 1a protein E7 (residues 44-93). Kind of assay: small molecules binding HPV E7 44-93 – biochemical, small-molecule microarray, residues 44-93, 635 nm fluorescence, primary screen (AID 1108).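 Further: E7 fragment applied at 1 µg/mL in TBST for 1 h at 4 C; score combines spot fluorescence with its signal to noise ratio.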 As to conditions: fluorescence 635 nm, higher = more signal.
The nature of assay [12]: hepatitis C replication reporter changes, two-sided – Huh7 cells, luciferase reporter, HCV replication inhibitor project, primary screen (AID 1109).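 Further: huh7 hepatoma cells harbouring a luciferase neomycin HCV replicon reporter; luciferase luminescence as measure of HCV replicon replication; test concentration not given here.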 The conditions noted are these: Huh7 HCV replicon luciferase reporter, 48 h; higher = more signal.
In assay [13] the target is Left-right determination factor 2 (Homo sapiens) (UniProt O00292). Kind of assay: small molecules binding LEFTY2 protein – biochemical, small-molecule microarray, 635 nm fluorescence scan, primary screen (AID 1110). As to conditions: higher = more signal.
Sequence of Left-right determination factor 2 (Homo sapiens) (O00292 whole entry, looked up): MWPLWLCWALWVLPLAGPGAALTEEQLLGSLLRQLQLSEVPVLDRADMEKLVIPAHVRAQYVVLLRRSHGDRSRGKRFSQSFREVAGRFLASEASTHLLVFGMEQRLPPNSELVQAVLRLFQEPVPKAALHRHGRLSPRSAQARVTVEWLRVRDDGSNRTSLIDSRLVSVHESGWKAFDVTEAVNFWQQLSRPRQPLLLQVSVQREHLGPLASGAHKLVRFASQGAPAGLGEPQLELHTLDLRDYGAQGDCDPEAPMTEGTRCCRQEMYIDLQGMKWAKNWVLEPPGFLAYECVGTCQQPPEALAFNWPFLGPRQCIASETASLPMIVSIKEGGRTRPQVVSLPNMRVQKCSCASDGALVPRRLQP
The target of assay [14] is Calmodulin-1 (Homo sapiens) (UniProt P0DP23). Kind of assay: small molecules binding calmodulin-1 with EGTA – biochemical, small-molecule microarray, Cy5-labelled CALM1, profiling panel (AID 1111).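 Further: labelled calmodulin applied in Tris saline Tween buffer holding calcium plus EGTA and DTT.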 As to conditions: Cy5-CALM1 binding fluorescence, higher = more signal.
The target is the same in assay [15]. Kind of assay: small molecules binding Ca-loaded calmodulin-1 – biochemical, small-molecule microarray, Cy5-labelled CALM1, plus calcium, artefact control for SMM control-protein annotation, profiling panel (AID 1112).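 Further: score merges spot fluorescence with signal to noise from triplicate slides.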 The conditions noted are these: Cy5-CALM1 binding fluorescence, higher = more signal.
Assay [16] can be described thus: probe aWnt5a binding to arrayed compounds – biochemical, biotinylated probe, 635/667 nm fluorescence, primary screen (AID 1113).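 Further: score merges 667 nm fluorescence intensity with signal-to-noise per printed feature.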 As to conditions: small-molecule microarray, higher = more signal.
Assay [17] can be described thus: probe aShh binding to arrayed compounds – biochemical, biotinylated probe, 635/667 nm fluorescence, primary screen (AID 1114).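 Further: probe is biotin-labelled aShh protein from a stem cell growth factor screen; measures binding of labelled protein to compounds printed on the slide; score merges feature fluorescence at 667 nm with signal-to-noise.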 As to conditions: small-molecule microarray, higher = more signal.
Assay [18] is described as follows: probe aNog binding to arrayed compounds – biochemical, biotinylated probe, 635/667 nm fluorescence, primary screen (AID 1115).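 Further: probe is biotinylated aNog protein used at 0.15 µg/mL for 1 h at 4 C; z-score combines 667 nm fluorescence of each spot with its signal to noise.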 The conditions noted are these: small-molecule microarray, higher = more signal.
The target in assay [19] is Torsin-1A-interacting protein 1 (Homo sapiens) (UniProt Q5JTV8). Briefly: compound microarray binding of lysate hLAP1 – cell lysate, small-molecule microarray, COS7 lysate, 635/667 nm fluorescence, primary screen (AID 1116). As to conditions: 635 nm fluorescence, higher = more signal.
Sequence of Torsin-1A-interacting protein 1 (Homo sapiens) (Q5JTV8 whole entry, looked up): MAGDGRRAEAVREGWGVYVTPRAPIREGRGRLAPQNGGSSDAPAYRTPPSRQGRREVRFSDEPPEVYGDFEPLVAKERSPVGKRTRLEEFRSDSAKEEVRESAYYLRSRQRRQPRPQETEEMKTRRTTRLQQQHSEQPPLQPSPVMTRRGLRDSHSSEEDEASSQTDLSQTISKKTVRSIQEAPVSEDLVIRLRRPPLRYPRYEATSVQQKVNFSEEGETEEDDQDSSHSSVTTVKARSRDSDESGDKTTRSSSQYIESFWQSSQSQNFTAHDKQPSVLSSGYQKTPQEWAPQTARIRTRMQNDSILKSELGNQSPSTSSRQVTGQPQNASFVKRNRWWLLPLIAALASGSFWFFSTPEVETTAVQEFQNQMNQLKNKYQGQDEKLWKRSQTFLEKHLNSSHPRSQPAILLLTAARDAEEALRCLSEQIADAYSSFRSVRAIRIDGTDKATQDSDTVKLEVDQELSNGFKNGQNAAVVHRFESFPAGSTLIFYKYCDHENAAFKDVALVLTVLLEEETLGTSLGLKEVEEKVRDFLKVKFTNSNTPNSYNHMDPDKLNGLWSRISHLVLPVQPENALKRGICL
The target of assay [20] is Alpha-bungarotoxin (Bungarus multicinctus) (UniProt P60615). Kind of assay: compounds binding labelled alpha-BTX control protein – biochemical, small-molecule microarray, Alexa647 label, 635/667 nm fluorescence, artefact control for SMM control protein annotation, profiling panel (AID 1117). The conditions noted are these: alpha-BTX-A647 binding fluorescence, higher = more signal.
Sequence of Alpha-bungarotoxin (Bungarus multicinctus) (P60615 whole entry, looked up): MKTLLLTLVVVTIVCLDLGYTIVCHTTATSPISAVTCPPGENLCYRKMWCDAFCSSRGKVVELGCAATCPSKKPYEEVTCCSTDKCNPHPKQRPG

Activity calls are given as the source filed them.

Sequence of Follistatin-related protein 3 (Homo sapiens) (O95633 whole entry, looked up): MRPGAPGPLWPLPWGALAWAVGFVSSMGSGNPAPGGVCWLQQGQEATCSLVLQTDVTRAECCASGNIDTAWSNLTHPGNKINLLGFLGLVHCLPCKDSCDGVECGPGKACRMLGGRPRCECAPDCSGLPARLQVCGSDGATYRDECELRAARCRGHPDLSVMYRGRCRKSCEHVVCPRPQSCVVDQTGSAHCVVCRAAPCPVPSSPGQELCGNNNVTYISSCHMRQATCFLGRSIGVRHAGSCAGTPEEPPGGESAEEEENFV
Sequence of Dickkopf-related protein 1 (Homo sapiens) (O94907 whole entry, looked up): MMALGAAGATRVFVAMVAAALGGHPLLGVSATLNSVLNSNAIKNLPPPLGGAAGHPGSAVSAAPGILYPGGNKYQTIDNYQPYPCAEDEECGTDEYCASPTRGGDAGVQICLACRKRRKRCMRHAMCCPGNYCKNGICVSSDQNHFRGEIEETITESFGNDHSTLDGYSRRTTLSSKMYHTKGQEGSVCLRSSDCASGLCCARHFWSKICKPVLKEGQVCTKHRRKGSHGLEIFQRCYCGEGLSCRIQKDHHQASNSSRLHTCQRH

Turning to `COc1ccc([C@H]2OC[C@@H]3CC4(CC=CC4)C(=O)N32)cc1`, the composite z-score in assay [1] was 0.165; in [2] it was -0.231; in assay [3] it was -0.147; in assay [5] it was 0.93; in assay [6], 0.784; in assay [7] it was 1.04. In addition, the composite z-score in [8] was 1.31; in assay [9], 1.42; in assay [10], 1.25; in assay [11] it was 0.659; in assay [13], 0.935; in [14], -1.18. Further, the composite z-score in [15] was -1.99; in [16], -0.124; in assay [17], -0.0146; in assay [18], -0.196; in [19] it was -0.251; in assay [20], 0.144. The z-score in assay [4] is -0.297 (inactive); in [12] it was 0.0751.

Take `[N-]=[N+]=NCc1ccccc1C[C@]1(C(=O)NCC(O)CO)N=C(c2ccc(OCCCO)cc2)O[C@H]1c1ccccc1` (stereo not given in full): the composite z-score in [1] was -0.338; in [2] it was 1.04; in assay [3] it was 0.889; in [5], -0.337; in assay [6], -0.836; in [7], -0.886. Moreover, the composite z-score in assay [8] is -0.689; in [9], -1.37; in assay [10], 0.51; in [11] it was 0.722; in assay [13], -1.84; in assay [14], 1.51. Besides, the composite z-score in assay [15] is 1.24; in assay [16], -0.0405; in [17], -0.0211; in assay [18] it was 1.06; in [19], 0.846; in assay [20], 0.19. Further, the z-score was 0.321 (inactive) in assay [4] and -1.82 in assay [12].

With `CCOC(=O)C[C@H]1[C@H](OC(=O)c2cc3ccccc3oc2=O)[C@@H](NC(=O)Cc2ccc(OC)cc2)c2cc(OCCCO)ccc2N1C(=O)c1ccccc1`, the composite z-score is 0.39 in [1]; -0.351 in assay [2]; -0.355 in assay [3]; 0.458 in assay [5]; 0.0878 in assay [6]; 0.436 in [7]. Further, the composite z-score in [8] was 0.23; in assay [9], 0.313; in assay [10], 0.726; in [11] it was 0.856; in assay [13], 0.427; in assay [14] it was -0.13. Besides, the composite z-score in [15] is -0.342; in assay [16], -0.139; in assay [17], 0.299; in [18] it was 1.75; in assay [19], 0.559; in [20] it was 0.258. For the same compound, the z-score is -0.854 (inactive) in assay [4] and -0.273 in [12].

Take `C#CCN(Cc1ccccc1Br)C(/C=C/c1ccccc1)CO` (stereo not given): the composite z-score is -0.877 in assay [1]; -0.23 in [2]; 0.326 in assay [3]; 0.168 in assay [5]; -0.398 in assay [6]; -0.153 in assay [7]. Also, the composite z-score in assay [8] is -0.649; in assay [9], -0.0455; in assay [10], 0.904; in assay [11], -0.413; in [13] it was -0.362; in assay [14], -0.669. Further, the composite z-score was -0.423 in [15]; -0.16 in assay [16]; 0.0494 in [17]; -0.443 in [18]; 0.104 in [19]; 0.0125 in assay [20]. Besides, the z-score in [4] was -1.03 (inactive); in assay [12] it was -3.49.

With `CN(C)CCCCCCNC(=O)[C@@H]1C[C@@H]2C(=O)N[C@@H](CCCCN)C(=O)N2[C@@H]1c1cccc(OCCO)c1`, the composite z-score in assay [1] was found to be 1.96; in assay [2], 2.69; in [3], 1.65; in assay [5], 1.59; in [6] it was 1.47; in [7], 1.11. The composite z-score in assay [8] stood at 1.66; in [9] it was 2.13; in [10], 1.55; in assay [11], 1.49; in assay [13], 1.34; in assay [14], 2.8. Moreover, the composite z-score in assay [15] turned out to be 1.34; in [16], 1.07; in [17], 1.7; in assay [18], 3.42; in [19], 4.77; in [20], 2. The z-score in assay [4] was -1.56 (inactive); in assay [12], -0.0282.

For the origin of these results see PubChem BioAssay.
